Bioassay records from PubChem BioAssay.
Cav3 T inh – Cav3.2 calcium influx blockers – cell-based, Fluo-4 calcium fluorescence, FDSS, MLSMR library, primary screen | Voltage-dependent T-type calcium channel subunit alpha-1H (Homo sapiens), O95180 | Cav3.2-expressing cells; active compounds read low | B-score at 10 µM | 100,000 compounds, 4% hits;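 active = single-dose well whose peak fluorescence ratio is a statistical outlier from its plate by either plate-standardised score or position-corrected B-score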
PLAP act – PLAP enzyme activators, biochemical, luminescence, HTS; 96,000 compounds, 1.2% hits; purified PLAP enzyme, luminescent substrate read-out; active compounds read high; activation fold at 20 µM; in the data active = activation fold above about 2
Target sequence (P05187 whole entry, looked up): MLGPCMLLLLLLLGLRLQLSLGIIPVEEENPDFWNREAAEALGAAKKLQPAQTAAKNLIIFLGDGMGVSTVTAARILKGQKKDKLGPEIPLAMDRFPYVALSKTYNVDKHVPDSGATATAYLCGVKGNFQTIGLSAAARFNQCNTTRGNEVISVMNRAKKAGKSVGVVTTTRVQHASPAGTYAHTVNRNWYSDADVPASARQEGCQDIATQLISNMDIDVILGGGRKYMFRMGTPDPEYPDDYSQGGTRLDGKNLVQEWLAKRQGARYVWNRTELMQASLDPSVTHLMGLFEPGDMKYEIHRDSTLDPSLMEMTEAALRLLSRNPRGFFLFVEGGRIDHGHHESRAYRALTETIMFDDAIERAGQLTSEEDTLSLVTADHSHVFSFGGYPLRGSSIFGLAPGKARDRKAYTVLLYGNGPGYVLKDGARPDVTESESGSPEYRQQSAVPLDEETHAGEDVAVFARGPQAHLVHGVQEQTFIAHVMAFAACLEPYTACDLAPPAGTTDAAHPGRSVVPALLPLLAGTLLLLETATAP
M1 antagonist – antagonists of rat M1 muscarinic receptor; 64,000 compounds, 3.4% hits; CHO-M1 cells, Fluo-4 calcium, ACh EC80 antagonist mode; active compounds read low; Muscarinic acetylcholine receptor M1 (Rattus norvegicus), P08482; B-score at 10 µM;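 active = calcium fluorescence response, raw or row-and-column corrected B-score, differing from the plate sample mean either way at a set confidence level, mostly lower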
HER2 expr 66K – inhibitors of Her2 protein expression, primary screen, SKBR-3 cells, AlphaScreen, 66K library; Receptor tyrosine-protein kinase erbB-2 (Homo sapiens), P04626; SKBR-3 HER2 protein level, 18-24 h; active compounds read low; HER2 level % of control, % at 10 µM; 65,000 compounds, 0.69% hits;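 active = HER2 level under 5% of the carrier-only control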;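 also: 100% = DMSO carrier and 0% = 500 nM PU-H71 HSP90 inhibitor; lower value means stronger loss of Her2 protein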
M1 ag – M1 muscarinic receptor agonists, primary screen, CHO-M1 cells, Fluo-4 calcium, agonist mode | AID 626, 2007 | Fluo-4 calcium fluorescence; active compounds read high | Muscarinic acetylcholine receptor M1 | B-score at 10 µM | 64,000 compounds, 3% hits;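 active = fluorescence rise, raw or as B-score row- and column-corrected plate score, outside the 99.7% band of its plate's samples, either direction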
* = called active by the depositor; . = not tested or not shown. This is a sample that favours compounds with a hit; in the whole collection about 7.9% have one here.

SMILES	Cav3 T inh	PLAP act	M1 antagonist	HER2 expr 66K	M1 ag
Cc1cc(C)c2nc(SC(C)C#N)cc(C)c2c1 (stereo not given)	0.74	0.8	.	.	.
COCCCNC(=O)CC(NS(=O)(=O)c1ccc(Cl)cc1)c1ccc(OC)cc1 (stereo not given)	-0.22	1.8	.	.	.
CCOC(=O)/C(C#N)=C\C=C1C=CN(C)C=C1	-4.8*	0.7	.	.	.
O=C(CNC(=S)NC(=O)c1ccco1)c1ccccc1	0.5	1.1	.	.	.
C=CCOC(=O)CCCC(=O)NC1CCCCC1	0.56	1.1	-0.18	81	0.11
C=CCc1ccc(OCCOCCOc2ccccc2[N+](=O)[O-])c(OC)c1	-4.6*	1.3	.	.	.
COC(=O)C(NC(=O)c1ccc(C)cc1)(Nc1cccc(C)n1)C(F)(F)F (stereo not given)	-4.6*	.	.	.	.
CCN(CC)S(=O)(=O)c1ccc(NC(=O)COC(=O)c2ccc(Br)o2)cc1	-4.7*	0.8	-0.27	104	0.0077
O=C(CCCSc1nc2ccccc2[nH]1)Nc1nnc(-c2ccccc2)o1	.	2.1*	0.014	104	0.52
O=C(Cn1cnc2ccc(Br)cc2c1=O)c1cccs1	0.96	0.9	.	.	.
COc1ccc(S(=O)(=O)Nc2cc(C)nn2-c2ccccc2)cc1	-0.49	1	.	.	.
Cc1ccc(Cl)cc1N1CCN(S(=O)(=O)c2ccc3c(c2)OCCO3)CC1	-5.2*	0.9	-0.68	121	-0.56
COC(=O)C1=C(C)NC2=C(C(=O)CC(C)(C)C2)C1c1cn(Cc2ccc(Br)cc2)nc1-c1ccccc1 (stereo not given)	-4.7*	0.8	.	.	.
COc1ccc(-n2c(O)cnc2Nc2nc(C)cc(C)n2)cc1OC	.	2.7*	.	.	.
Cc1ccc(Cn2nnnc2CN2CCC(c3nc4ccc(Cl)cc4[nH]3)CC2)cc1	-5.7*	1.9	.	.	.
CC(C)N(Cc1nc(-c2ccc(Cl)cc2)no1)C(=O)C(c1ccccc1)c1ccccc1	-4.3*	1.2	.	.	.
O=C(c1ccco1)N1CCN(c2nc(C3CC3)nc3c2nnn3Cc2ccccc2Cl)CC1	-1.9	.	.	.	.
O=C(COC(=O)[C@H](Cc1ccccc1)NC(=O)c1ccco1)NCc1ccccc1	0.055	1.1	.	.	.
Cn1c(=O)oc2cc(S(=O)(=O)Nc3cccc4c3CCCC4)ccc21	-1.1	1.1	-0.42	97	-0.79
O=C(Nc1ccc(Cl)c(C(F)(F)F)c1)c1ccco1	-5.8*	0.9	-0.46	.	-0.016
CC[C@H](C)/C=C(C)/C=C/C(=O)Cc1cc(O)c(C)c(O)c1C=O	-3.6*	.	.	.	.
CSc1ccc(S(=O)(=O)NCc2ccccc2Cl)cc1	-4*	0.9	-1.1	72	0.79
CCn1c(SCC(=O)N2CCCc3ccccc32)nc2cccnc21	0.39	0.9	-0.26	118	-1.3
CCn1c(SCCC(=O)Nc2ccccc2)nnc1-c1ccc(OC)cc1	1.1	1	0.49	82	0.37
CCC(=O)NCCc1nc2ccccc2n1Cc1ccc(C)cc1	.	1.1	.	.	.
SMILES	Cav3 T inh	PLAP act	M1 antagonist	HER2 expr 66K	M1 ag
CC(C)[C@@H]1NC(=O)c2cc([N+](=O)[O-])cc(F)c2NCCC[C@@H](C(N)=O)NC(=O)[C@H](CO)NC1=O	0.2	.	.	.	.
O=C(CCn1c(=O)c2ccccc2n(Cc2ccccc2)c1=O)NCc1ccc2c(c1)OCO2	.	1	.	.	.
O=C(Nc1nc(N2C(=O)c3ccccc3C2=O)n(-c2ccccc2)n1)c1ccc(F)cc1	-0.69	2.1*	.	.	.
CCOc1cc(/C=N/NC(=O)COc2ccccc2C)ccc1OC(=O)c1cccs1	-1.6	1.4	.	.	.
CS(=O)(=O)N(CC(=O)N1CCCCC1)c1ccc2c(c1)OCO2	.	1.1	-0.84	75	-0.65
Cc1cc(NC(=O)CCC2CCCC2)no1	-0.3	0.8	-0.42	.	-1.1
COc1ccccc1N1CCN(CC(O)COc2cccc3ccccc23)CC1 (stereo not given)	-4.5*	.	-0.94	91	0.015
Nc1ncnc2nc(SCc3ccccc3)[nH]c12	0.071	2*	1.1	115	0.41
CCC(C)(C)NC(=O)CN(C(=O)CNS(=O)(=O)c1ccc(C)cc1)c1ccc2c(c1)OCCO2	.	2*	1.4	106	2.6
Cn1c(=O)c(C(=O)NC2CCCCCCC2)c(O)c2ccccc21	0.084	1.1	-0.063	88	-0.043
O=C(NCCCc1ccccc1)C1CCN(c2nnc(-n3cccc3)s2)CC1	-1.6	1.4	-0.3	104	-1.3
COc1cccc2c1C(=O)c1ccc3ccccc3c1C2=O	.	1	.	.	.
COC(=O)C1=NN(c2ccc(C)cc2)C2(S1)SC(C(C)=O)=C(C)N2c1ccccc1 (stereo not given)	-3.1	1.1	.	.	.
Cc1nc2c(Br)cc(Br)cc2cc1O	-5.1*	1.1	.	.	.
CC1=CCC2C(=O)N(c3ccc(C(=O)N4CCCCCC4)cc3)C(=O)C2C1 (stereo not given)	0.0079	1.1	.	.	.
CS(=O)(=O)Nc1ccccc1C(=O)Nc1cc(Cl)cc(Cl)c1	-0.018	1.2	.	.	.
CN1CCc2nc(SCC(=O)Nc3ccc(F)cc3)c(C#N)cc2C1	0.34	0.9	0.13	86	0.15
CCOC(=O)[C@@H]1[C@H]2COc3ccc(Br)cc3[C@@H]2N2C(=O)N(c3ccc(Cl)cc3)C(=O)[C@]12C	-0.12	.	.	.	.
CCc1nnc(NC(=O)CC(CN(C)S(=O)(=O)c2ccccc2)c2ccccc2)s1 (stereo not given)	-6.9*	1	.	.	.
O=C(CCC1CCCC1)N[C@@H](Cc1ccc(O)cc1)C(=O)O	1.2	.	.	.	.
CC(C)Oc1ccc(-c2nn(-c3ccccc3)cc2/C=c2\sc3ncnn3c2=O)cc1	.	1.7	-0.8	43	33*
Cc1cc(Nc2ccccc2)n(-c2ccc(Br)cc2)n1	-7.2*	0.4	.	.	.
Cc1nc2ncnn2c(C)c1CCC(=O)N1CCN(c2ccccn2)CC1	-0.092	1.1	0.4	115	0.92
CCn1c(SCC(=O)Nc2nc3ccc(OC)cc3s2)nc2c1c(=O)n(C)c(=O)n2C	-0.96	1.6	-0.45	78	1.4
N/C(=N\OC(=O)c1cccc(F)c1)c1ccccc1	.	0.9	.	.	.
COc1cc(NC(=O)C2COc3ccccc3O2)c(OC)cc1Cl (stereo not given)	-4.5*	1.3	0.78	83	-1
CCC(CC)C(=O)Nc1cccc(/C(C)=N\NC(=O)c2ccc(C)s2)c1	-5.8*	1.1	.	.	.
O=C(Nc1cccc(Cl)c1)N1CCN(C/C=C/c2ccccc2)CC1	-6*	1.4	-0.39	65	-0.041
COc1ccc(CNc2ccc(C(=O)O)cc2)cc1	0.24	1.1	-0.029	-30*	0.63
